Assay outcomes deposited in PubChem BioAssay by several laboratories.
Gli-Sufu antag – Gli-Sufu pathway antagonists, primary screen, luciferase luminescence, Sufu-KO-LIGHT cells, uHTS. Sufu-KO-LIGHT fibroblasts, Gli luciferase reporter luminescence. inhibition, % at 5 µM. 0.74% of 340,000 active;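 active means inhibition above about 55%, limit read from the data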;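 further: 0% = DMSO-treated cells and 100% = wells with medium but no cells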
COUP-TFII inh – NR2F2 transcriptional activity inhibitors, primary screen, cell-based, luciferase reporter, HEK293T, luminescence; 0.7% of 370,000 active; HEK293T NGFI-A luciferase reporter; AID 686940, 2013; COUP transcription factor 2 (Homo sapiens), P24468; inhibition, % at 8.6 µM;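 active means inhibition above a per-plate cutoff, mean inhibition of test wells between control levels plus 3 SD, cut at about 38% in these data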;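 further: cells cotransfected with COUP-TFII expression vector driving the NGFI-A reporter; 0% = median of COUP-TF2 test wells and 100% = reporter-only cells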
LRH-1 inv ag – LRH-1 (NR5A2) inverse agonists, primary screen, cell-based, luminescence, HEK293T, StAR-luciferase reporter; LRH-1 transfected, 24 h; AID 602396, 2012; inhibition, % at 3.6 µM; Nuclear receptor subfamily 5 group A member 2 (Homo sapiens), O00482; 0.13% of 360,000 active;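 active means inhibition above the mean inhibition of all tested compounds plus 3 SD, cut at about 73% in these data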;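 further: 0% = DMSO wells and 100% = reporter-only cells lacking LRH-1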
NCOA3 inh – SRC3 coactivator transcriptional activity inhibitors, primary screen, cell-based, luminescence; 0.17% of 360,000 active; inhibition, % at 3.6 µM; Nuclear receptor coactivator 3 (Homo sapiens), Q9Y6Q9; HEK293 GAL4-SRC3 luciferase reporter;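 active means inhibition above a per-campaign cutoff, the mean of all compounds plus 3 SD, cut at about 60% in these data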;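 further: 0% = DMSO-treated cells and 100% = gossypol-treated cells at 36 µM; higher means less SRC3-driven luciferase light from the GAL4 reporter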
Target sequence (Q9Y6Q9 whole entry, looked up, the tested form may be a part): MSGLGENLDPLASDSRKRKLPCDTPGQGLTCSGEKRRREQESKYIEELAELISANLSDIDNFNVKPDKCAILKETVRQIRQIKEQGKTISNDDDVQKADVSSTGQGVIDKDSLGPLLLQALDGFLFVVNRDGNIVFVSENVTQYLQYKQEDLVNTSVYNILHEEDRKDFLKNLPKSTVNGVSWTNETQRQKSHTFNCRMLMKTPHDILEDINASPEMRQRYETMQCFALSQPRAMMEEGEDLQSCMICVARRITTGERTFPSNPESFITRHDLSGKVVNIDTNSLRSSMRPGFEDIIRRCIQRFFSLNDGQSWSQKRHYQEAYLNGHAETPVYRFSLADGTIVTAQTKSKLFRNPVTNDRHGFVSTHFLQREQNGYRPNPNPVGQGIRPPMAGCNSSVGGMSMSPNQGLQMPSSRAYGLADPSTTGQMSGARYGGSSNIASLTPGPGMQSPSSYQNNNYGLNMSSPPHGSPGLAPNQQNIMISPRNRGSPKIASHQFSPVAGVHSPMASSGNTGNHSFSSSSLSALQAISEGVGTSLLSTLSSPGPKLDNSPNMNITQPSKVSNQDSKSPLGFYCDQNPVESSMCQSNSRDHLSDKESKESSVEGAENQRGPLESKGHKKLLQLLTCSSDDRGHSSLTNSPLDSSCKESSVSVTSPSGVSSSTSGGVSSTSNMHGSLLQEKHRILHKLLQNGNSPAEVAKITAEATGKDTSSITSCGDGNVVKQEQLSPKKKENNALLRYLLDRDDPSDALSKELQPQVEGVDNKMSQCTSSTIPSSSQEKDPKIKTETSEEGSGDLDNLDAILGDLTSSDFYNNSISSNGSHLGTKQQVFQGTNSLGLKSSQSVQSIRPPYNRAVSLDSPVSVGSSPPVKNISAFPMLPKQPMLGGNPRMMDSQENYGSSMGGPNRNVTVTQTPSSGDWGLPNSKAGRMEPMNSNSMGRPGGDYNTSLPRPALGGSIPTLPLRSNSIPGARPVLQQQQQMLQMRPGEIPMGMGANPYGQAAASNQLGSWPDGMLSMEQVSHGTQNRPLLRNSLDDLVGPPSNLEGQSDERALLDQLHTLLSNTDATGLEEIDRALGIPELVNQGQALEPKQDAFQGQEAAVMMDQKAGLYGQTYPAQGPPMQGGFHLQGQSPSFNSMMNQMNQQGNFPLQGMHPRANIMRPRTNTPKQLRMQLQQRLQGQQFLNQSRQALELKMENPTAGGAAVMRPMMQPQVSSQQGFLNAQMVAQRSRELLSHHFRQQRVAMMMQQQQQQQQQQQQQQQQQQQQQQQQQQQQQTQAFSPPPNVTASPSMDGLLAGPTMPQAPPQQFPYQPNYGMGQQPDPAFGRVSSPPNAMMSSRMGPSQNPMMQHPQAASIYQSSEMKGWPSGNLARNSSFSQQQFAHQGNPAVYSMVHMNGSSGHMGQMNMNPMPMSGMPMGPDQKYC
SRC1 inh – SRC1 coactivator transcriptional activity inhibitors, primary screen, cell-based, luminescence. inhibition, % at 3.6 µM. Nuclear receptor coactivator 1 (Homo sapiens), Q15788. HEK293 GAL4-SRC1 luciferase reporter. 0.12% of 360,000 active;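 active means inhibition above the campaign mean plus 3 SD, with each screening campaign given its own cutoff, cut at about 60% in these data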;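 further: 0% = DMSO treated cells and 100% = gossypol at 36 µM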
NCOA2 inhibitor – inhibition of GAL4-SRC2 driven luciferase reporter, primary screen, SRC2 inhibitor project, cell-based, luminescence; Nuclear receptor coactivator 2 (Homo sapiens), Q15596; HEK293 GAL4-SRC2 luciferase reporter; inhibition, % at 9 µM; 0.17% of 370,000 active; AID 651957, 2012;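 active means inhibition above the mean inhibition of all tested compounds plus 3 SD, set per campaign, cut at about 52% in these data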;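 further: 0% = DMSO treated cells and 100% = cells given Gossypol at 36 µM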
Gli-Sufu confirm – Gli-SUFU pathway antagonists, confirmation, single concentration, luciferase luminescence, Sufu-KO-LIGHT cells | shares compounds with Gli-Sufu antag | Gli luciferase reporter | inhibition, % at 5 µM | 40% of 2,500 active;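 active means mean inhibition at 5 µM reaching about 45%, limit read from the data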;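 further: plate controls were DMSO-treated cells for no effect and wells lacking cells for full effect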
Gli cytotox – cytotoxicity in Sufu-KO-LIGHT cells, confirmation, cytotoxicity control for Gli-SUFU antagonist project, cell-based, ATP luminescence, single concentration | shares compounds with Gli-Sufu antag | cytotoxicity, % at 5 µM | 32% of 2,500 active;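 active means mean cytotoxicity at 5 µM above about 25%, limit read from the data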;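 further: cells exposed to compound overnight for roughly 16 to 18 hours; plate controls were DMSO wells with cells for no effect and medium without cells for full effect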
Wnt3a counter – Wnt3a reporter signal inhibition, confirmation, counter-screen for Gli-SUFU antagonist project, Wnt-LIGHT cells, luminescence, single concentration; Wnt3a-driven luciferase reporter; AID 651995, 2013; inhibition, % at 6.25 µM; 20% of 2,500 active; shares compounds with Gli-Sufu antag;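 active means mean inhibition above about 25%, limit read from the data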
* = called active by the depositor; nt = not tested or not shown. Compounds with a hit are over-represented: about 1.3% of the library has one in this group of screens.

SMILES | Gli-Sufu antag | COUP-TFII inh | LRH-1 inv ag | NCOA3 inh | SRC1 inh | NCOA2 inhibitor | Gli-Sufu confirm | Gli cytotox | Wnt3a counter
CCCCNC(=O)C[C@H]1C[C@@]2(C(=O)OC)C(=C[C@H](C(C)C)O[C@@H]2C2CC2)N(Cc2ccccc2)C1=O | nt | 11 | nt | nt | nt | -4 | nt | nt | nt
CCOC(=O)c1ccc(NC(=O)CSc2nnc(CNC(=O)c3ccccc3F)o2)cc1 | 96* | 15 | 33 | 1 | 6 | -11 | 17 | -9 | 11
COCCCNC(=O)/C(C#N)=C/c1cc(C)[nH]c1C | 57* | 10 | -4 | 2 | -27 | -17 | 17 | 6 | -1
c1ccc(-c2nnc(-c3ccccn3)c(-c3ccccn3)n2)nc1 | 3 | -2 | -2 | -2 | 5 | -35 | nt | nt | nt
CCc1ccc(C(=O)Nc2ccc(OC)c(S(=O)(=O)N3CCOCC3)c2)cc1 | -3 | 15 | -1 | 25 | 5 | -19 | nt | nt | nt
CC(CC(=O)N1CCN(c2cccc(Cl)c2)CC1)S(=O)(=O)c1ccc2c(c1)NC(=O)CO2 (stereo not drawn) | 59* | -1 | 17 | 0 | 9 | -21 | 51* | 20 | 0
c1cnc2ccc(C(c3nnnn3C3CCCCC3)N3CCN(C4CCCCC4)CC3)cc2c1 (stereo not drawn) | 65* | 2 | 10 | 17 | 2 | -47 | 80* | 36* | -36
O=C(Nc1ccccc1Cl)C1CCCN(S(=O)(=O)c2cccc3cccnc23)C1 (stereo not drawn) | 76* | 4 | 16 | 12 | 16 | 0 | 29 | 9 | 3
CC(=O)N1CCCc2cc(S(=O)(=O)N3CCCC(C(=O)NCc4ccccc4)C3)ccc21 (stereo not drawn) | 51 | 11 | 5 | 4 | -3 | -1 | 21 | 8 | -8
COc1ccc(-n2c(C)cc(C(=O)CN3C(=O)c4ccccc4C3=O)c2C)cc1 | 96* | -7 | -22 | -23 | -30 | -29 | -3 | 10 | -41
CN1CCC(=C2c3ccccc3Sc3ccccc32)CC1 | 56* | -12 | -14 | 1 | 2 | -7 | 33 | 37* | -43
COCCNC(=O)CCn1nc(-c2ccc(Cl)cc2)c2ccccc2c1=O | 50 | nt | 12 | -36 | -2 | nt | 6 | 1 | -1
COC(=O)c1[nH]c2cc(OC)ccc2c1NC(=O)CN1CCC(C(N)=O)CC1 | 8 | -6 | 11 | 17 | -1 | -28 | nt | nt | nt
Cc1cc(N2CCN(C(=O)OC(C)(C)C)C[C@@H]2C)ccc1N1CCN(Cc2ccccc2)[C@@H](C)C1 | nt | 6 | nt | nt | nt | 15 | nt | nt | nt
CCCCCn1cc(CCC(=O)Nc2ccc(N(C)c3ccccn3)cc2)c2ccccc21 | nt | 2 | nt | nt | nt | 6 | nt | nt | nt
Cc1ccc(O)c(NC(=O)C2=CC(c3cccs3)=NS(=O)(=O)N2C)c1 | 94* | 18 | 8 | -3 | -7 | 4 | 16 | -4 | 3
O=Cc1cn(-c2ccccc2)nc1-c1cccnc1 | 54 | -26 | 4 | -4 | 4 | 30 | 21 | 12 | 5
Cc1ccc(NC(=O)c2ccncc2)cc1S(=O)(=O)N(C)C | -2 | -3 | -5 | 8 | 3 | -11 | nt | nt | nt
CC(=O)c1ccc(NC(=O)Nc2ccc(NS(=O)(=O)c3ccc(C)cc3)cc2)cc1 | 75* | -2 | 9 | 3 | -10 | 3 | 22 | 6 | 25*
Cn1nc(-c2ccc(C(=O)N3CCN(Cc4ccccc4)CC3)cc2)c2ccccc2c1=O | 53 | 33 | 23 | 11 | 1 | -4 | 36 | 6 | 9
C=CCN1[C@@H](CC(C)C)COc2cc(N3CCSCC3)ccc2S1(=O)=O | nt | -8 | nt | nt | nt | 5 | nt | nt | nt
Cc1ccc(C(=O)O)cc1NC(=O)Nc1ccc2c(c1)OCO2 | 56* | -3 | -28 | -24 | -28 | -36 | -3 | 18 | -54
O=C(Nc1c(C(=O)C2CC2)oc2ccccc12)c1ccc(Cl)cc1 | 86* | 6 | -2 | 1 | 9 | 12 | 15 | 12 | -18
FC(F)Sc1ccc(-n2c(-c3ccc(Cl)cc3)c[n+]3c2CCC3)cc1 | 53 | 27 | 16 | 10 | -12 | -21 | 24 | 2 | -93
O=C(O)C1CCN(C(=O)c2ccccc2Cl)CC1 | 0 | -7 | 6 | 21 | 13 | 2 | nt | nt | nt
SMILES | Gli-Sufu antag | COUP-TFII inh | LRH-1 inv ag | NCOA3 inh | SRC1 inh | NCOA2 inhibitor | Gli-Sufu confirm | Gli cytotox | Wnt3a counter
O=CN1CCN(C(=O)C2CCN(c3ncnc4c3sc3cccc(F)c34)CC2)CC1 | nt | 1 | nt | nt | nt | 0 | nt | nt | nt
COc1ccc(CN2CCSCC2)c(OC)c1C | 59* | 25 | 1 | 6 | 2 | -22 | 17 | 13 | -7
CCCN1C(=O)c2[nH]nc(-c3ccccc3)c2C1c1ccc(Br)cc1 (stereo not drawn) | nt | -5 | nt | nt | nt | 7 | nt | nt | nt
CC(=O)N1CCc2cc(S(=O)(=O)NCCC(=O)NCc3ccccc3)ccc21 | nt | -2 | nt | nt | nt | 3 | nt | nt | nt
COc1cccc(-c2nc(CS(=O)(=O)CC(=O)NCCN3CCOCC3)c(C)o2)c1 | 77* | -6 | -13 | 4 | 7 | -13 | 21 | -1 | -6
Cc1ccc(S(=O)(=O)NC(CCCNC(=O)OCc2ccccc2)C(=O)O)cc1 (stereo not drawn) | nt | -6 | nt | nt | nt | 13 | nt | nt | nt
C/C(=C\CNc1ncnc2nc[nH]c12)CO | -9 | -5 | 15 | 13 | -4 | 16 | nt | nt | nt
O=C(NC(=S)Nc1ccccc1Cl)c1cnn2c(C(F)(F)F)cc(C(F)(F)F)nc12 | 56* | 15 | 4 | 12 | 5 | -7 | 27 | 11 | -15
CC(C)(C)C(=O)Nc1cc(S(=O)(=O)N2CCCCC2)ccc1N1CCCCC1 | 55 | 17 | 9 | 17 | -5 | 17 | 27 | 0 | -18
CCOc1ccc(C2=Nn3cnnc3SC2)cc1 | 99* | 9 | -4 | 10 | -8 | -10 | 14 | 20 | 27*
CN(CCNC(=O)c1cc2c(=O)n(C)c3ccccc3c2n1C)Cc1ccccc1 | 2 | -4 | -15 | 6 | 3 | -2 | nt | nt | nt
Cc1cc(C)c2c(ccc3ccccc32)n1 | 6 | -3 | -8 | -10 | -5 | -29 | nt | nt | nt
